Source: PubChem BioAssay (National Center for Advancing Translational Sciences (NCATS))
Compounds with a hit are over-represented: about 3.3% of the library has one in this group of screens.
Tb PYK inh – T. brucei pyruvate kinase inhibition; Q57TT1; 0.12% of 410,000 active; TbPYK enzyme, Kinase-Glo Plus ATP luminescence, 45 min; Potency, µM (doses to about 76.8 µM), for inactives: at the highest dose activity, negative = inhibition, most hits filed as inhibitors; further: nearly all actives have a fitted effect of over 50% in size
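Assay buffer: 50 mM TEA pH 7.2, 100 mM KCl, 10 mM MgCl2, 0.05% BSA, 0.01% Tween-20. Pyruvate kinase from T. brucei plus substrate met compound, then ADP (130 uM final). Luminescence was read post 45 min RT.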
RE007 growth inh – less growth of the S. pombe RE007 Vpr strain; S. pombe RE007 Vpr strain, BacTiter-Glo ATP luminescence, 24 h; Potency, µM (doses to about 92.2 µM), without a hit: at the top dose activity change, negative = less growth, usual class: inhibitors; 0.21% of 360,000 active; AID 651644; active means well fitted falling curve with a large enough effect; inconclusive means small, poorly fitted or top-dose-only effect; inactive means no such curve, though single readings can be large or run the other way; further: nearly all actives have a fitted effect of over 50% in size
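Fission yeast RE007 carrying one integrated HIV-1 vpr copy, seeded at OD 0.01 in PMG+AL medium with 23 nL pinned compound. Grown 24 h at 30 degrees; viability read by BacTiter-Glo luminescence after 5 min.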
FBPA Giardia inh – inhibitors of Giardia lamblia fructose-1,6-bisphosphate aldolase | A8B2U2 | purified Giardia FBPA | Potency, µM (highest dose often 59.6 µM), inactives show at the top dose activity, negative = inhibition, most hits filed as inhibitors | 0.71% of 290,000 active | AID 2451; further: nearly all actives have a fitted effect of over 55% in size
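40 nM FBPA preincubated 10 min at RT with compound (up to 57.5 uM final), then substrate plus GAPDH/TPI/NAD/arsenate coupling and diaphorase/resazurin added. Fluorescence read after 20 min at RT, 525/598 nm.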
Sm TGR inh – S. mansoni TGR enzyme inhibition; 3% of 360,000 active; purified TGR, DTNB reduction, TNB absorbance 405 nm; AID 485364; Potency, µM (top dose mostly 114 µM), inactives show top-dose activity change, negative = inhibition, hits mostly inhibitors; Q962Y6; further: nearly all actives have a fitted effect of over 60% in size
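First, TGR (20 nM dispensed) and NADPH were mixed with compound. Second, a 15 min room-temperature incubation followed. Third, further NADPH and then DTNB were added to start the reaction. Finally, TNB absorbance was monitored kinetically.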
LmPK inh – inhibitors of Leishmania mexicana pyruvate kinase. Q27686. purified LmPK, Kinase-Glo ATP luminescence, 1 h. Potency, µM (doses to about 57.5 µM), for the others: at the highest dose activity change, negative = inhibition, most hits filed as inhibitors. 0.37% of 290,000 active
Target sequence (Q27686 whole entry, looked up): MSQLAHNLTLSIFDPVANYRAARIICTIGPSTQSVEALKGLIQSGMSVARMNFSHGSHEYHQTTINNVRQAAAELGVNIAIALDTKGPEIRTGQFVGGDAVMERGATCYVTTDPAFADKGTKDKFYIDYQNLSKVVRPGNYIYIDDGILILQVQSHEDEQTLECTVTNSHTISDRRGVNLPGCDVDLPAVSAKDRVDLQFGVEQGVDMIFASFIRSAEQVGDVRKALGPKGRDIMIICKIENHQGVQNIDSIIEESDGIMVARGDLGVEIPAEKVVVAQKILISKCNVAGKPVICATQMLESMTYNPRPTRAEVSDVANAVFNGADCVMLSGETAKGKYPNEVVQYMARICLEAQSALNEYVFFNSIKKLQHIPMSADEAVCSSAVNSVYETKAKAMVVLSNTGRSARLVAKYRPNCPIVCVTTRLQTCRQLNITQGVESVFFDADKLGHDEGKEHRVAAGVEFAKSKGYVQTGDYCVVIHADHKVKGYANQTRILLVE
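ATP generated from ADP (0.1 mM) and PEP (0.5 mM) by 0.1 nM LmPK over 1 h at room temperature (pH 7.2 imidazole buffer) was detected by coupled luciferase luminescence. Values were normalized to uninhibited and no-enzyme wells.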
The depositor's hits bear a star; ? = inconclusive; . = not tested or not shown; [ ] = dose if it differs, or a comment. Unless noted, the call rests on the fitted dose curve; in most records, active means well fitted curve in the direction sought with a large enough effect; inconclusive means small, poorly fitted or top-dose-only effect, or another doubt; inactive means no such curve, though single readings can be large; an effect the other way counts as inactive or inconclusive. On the % scale 0 is the no-effect control and ±100 the full control effect; potency means the concentration at half of the fitted maximal effect.

SMILES	Tb PYK inh	RE007 growth inh	FBPA Giardia inh	Sm TGR inh	LmPK inh
CCCCCCCCOc1ccc(C2OC34CCCCC3C(C#N)(C#N)C2(C#N)C(=N)O4)cc1 (stereo unspecified)	-16%	10%	?	?	8%
O=c1oc2cc([N+](=O)[O-])ccc2nc1/C=C(O)/C=C/c1ccccc1	.	.	-20%	35µM*	-1%
O=c1c(S(=O)(=O)c2ccc(Cl)cc2)cn(Cc2cccc(F)c2)c2ccc(F)cc12	-3%	-2%	1%	5%	3%
CCOc1ccccc1NC(=O)c1nc(S(=O)(=O)Cc2cccc(C)c2)ncc1Cl	-8%	4%	.	7.1µM*	-6%
CC(=O)c1cccc(NC(=O)CCS(=O)(=O)c2ccc(Br)s2)c1	0%	25%	-4%	40µM*	0%
CCc1cc(-c2n[nH]c(=S)n2C(C)c2ccccc2)cs1 (stereo unspecified)	-67%	8%	16%	-18%	14µM*
O=[N+]([O-])c1ccccc1Oc1ccccc1Cl	3%	-20%	0%	-7%	-3%
CCc1nnc(NC(=O)c2nc(Cl)ccc2Cl)s1	-1%	-7%	.	-6%	-16%
CCOC(=O)C1CCCN(C(=O)COC(=O)C2=COCCO2)C1 (stereo unspecified)	0%	7%	-7%	0%	-3%
O=C(CSc1nc2c([nH]c3ccccc32)c(=O)n1-c1ccccc1)NCc1ccc(F)cc1	-4%	.	.	-1%	.
COc1ccc(Cl)cc1NC(=O)c1cn(C2CCCCC2)c(=O)c2c1c1ccccc1n2C	0%	.	.	5%	.
COc1ccc(CNC(=O)CCc2nc(-c3ccc(OC)cc3)no2)cc1	4%	.	.	-5%	.
Cc1cccc(-n2c(-c3csc(C(C)C)c3)n[nH]c2=S)c1	?	3%	16%	8%	10µM*
CCOC(=O)C(C(=O)N(C)C)c1ncc(C(F)(F)F)cc1Cl (stereo unspecified)	2%	2%	5%	0%	1%
O=C(/C=C/c1ccccc1)Nc1nc2n(n1)C(c1ccc(Cl)cc1)C=C(c1ccccc1)N2 (stereo unspecified)	3%	.	.	0%	.
CC1=CC(c2ccccc2)n2nc(N3C(=O)CCC3=O)nc2N1 (stereo unspecified)	6%	0%	-6%	53%	-2%
CC(C)N(C)C1CCN(S(=O)(=O)c2ccc3[nH]c(=O)ccc3c2)CC1	-5%	.	.	50µM*	.
Cc1cc(C)c(NC(=O)C2CCN(c3nc4ccccc4[nH]3)CC2)c(C)c1	3%[15.4 µM]	.	.	48%	.
CSc1ncc(Cl)c(C(=O)Nc2ccc(NC(C)=O)cc2)n1	-2%	8%	3%	0%	-2%
COc1ccc(-n2nc(C#N)c(Cl)cc2=O)cc1	4%	?	-2%	2.5µM*	1%
COc1cc(C(=O)OCC(=O)NCc2ccco2)cc(OC)c1OC	0%	-1%	2%	45µM*	5%
CCOC(=O)c1sc(Nc2nc(C)cc(C)n2)nc1C	1%	-5%	2%	9%	-16%
O=C1C=CC(=O)N1c1ccc2c(c1)C(NC(=O)C(F)(F)F)c1ccccc1-2 (stereo unspecified)	?	40µM*	.	.	.
COc1cc(NS(=O)(=O)c2ccc(NC(=S)NC(=O)c3ccc(F)c(F)c3)cc2)nc(OC)n1	1%	14%	.	22µM*	2%
Cc1ccc(CN2C(=O)N/C(=C\c3cccn3-c3cccc(C(=O)O)c3)C2=O)cc1	-7%	-12%	8%	35µM*	0%
SMILES	Tb PYK inh	RE007 growth inh	FBPA Giardia inh	Sm TGR inh	LmPK inh
Clc1ccc(-c2nc(-c3cnccn3)no2)cc1	-12%	?	3%	8%	7.9µM*
COc1cc(/C=N/NC(=O)c2cnccn2)ccc1O	-4%	6%	0%	5%	-4%
COc1ccc(CC(=O)Nc2nc3c(s2)CCCC3)cc1	2%	.	.	0%	.
Cc1ccc(NC(=O)CN(C)Cc2c(O)ccc3ccccc23)cc1	41%	?	0%	0.32µM*	3%
CCOn1c(=O)c(-c2cccs2)[n+]([O-])c2ccccc21	-10%	-25%	1%	-28%	4%
Cc1ccc(-c2c(C#N)c(N)nc3c2CCCCCC3)o1	-4%	-8%	-7%	-7%	1%
Cc1ccc(-c2cc(-c3ccc4c(c3)OCO4)c(C#N)c(N)n2)o1	-21%	-13%	?	10µM*	-11%
COc1ccc(-c2cc(-c3ccc(O)cc3)nc(N)c2C#N)cc1OC	-8%	-4%	-6%	-31%	-4%
COc1cc(/C=C2\SC(=O)N(c3ccccc3Cl)C2=O)cc([N+](=O)[O-])c1O	-9%	35µM*	-2%	-25%	-4%
Cc1cccc(CCNC(=O)C2CCCN(c3ncnc4c3nc3n4CCCCC3)C2)c1 (stereo unspecified)	-5%	6%	-15%	-2%	10%
CN(C)CC1CCCCC1OC(=O)Cc1ccc(Cl)c([N+](=O)[O-])c1 (stereo unspecified)	-22%	7%	-10%	-19%	-1%
COc1cccc(N2C(=O)NC(=O)/C(=C/c3ccc4c5c(cccc35)CC4)C2=O)c1	.	.	-28%	25µM*	3%
CN(CCc1ccccn1)C(=O)c1nn2c(C(F)(F)F)cc(-c3ccco3)nc2c1Cl	-2%	15%	1%	45µM*	-3%
CC(C)N=C1NN=C(c2cccs2)C(CC(=O)O)S1 (stereo unspecified)	-19%	-6%	-29%	16µM*	-1%
COc1ccc(CN2C(=O)[C@@H]3C(c4ccc(F)cc4)=NO[C@@H]3C2=O)cc1	4%	-2%	1%	-25%	4%
Cc1cc(C)c2nc(N(Cc3cccnc3)C(=O)CCS(=O)(=O)c3ccccc3)sc2c1	1%	.	.	-29%	.
O=C(NCCc1ccc(Cl)cc1)C(=O)NCC(c1ccco1)S(=O)(=O)c1ccc(Cl)cc1 (stereo unspecified)	-2%	.	.	4µM*	.
CCOC(=O)C1=NOC2C(=O)N(c3ccc(Cl)cc3Cl)C(=O)C12 (stereo unspecified)	1%	2%	4%	3.5µM*	0%
COc1ccccc1NC(=O)CSc1ccc(-c2ccco2)nn1	-19%	-1%	.	20µM*	-3%
CCCCn1nnc(NC(=S)NC(=O)c2ccc(OCC)c([N+](=O)[O-])c2)n1	0%	9%	.	40µM*	1%
COc1cccc(C(=O)C(C#N)=C(SC)SC)c1	-1%	-8%	0%	13µM*	11%
Cc1nc2ccc(S(=O)(=O)CCC(=O)Nc3ccc(C(C)C)cc3)cc2s1	-13%	.	.	0%	.
Cc1[nH]c2ccccc2c1NC(=O)CN1CCN(C(=O)c2ccco2)CC1	-1%	-6%	-27%	32µM*	-2%
COc1ccccc1-n1c(CCn2nc(C)c(Br)c2C)n[nH]c1=S	3.5µM*	2%	-13%	-15%	?
